# Test results: PubChem BioAssay
# Where “and” joins values, the source holds several entries; their conditions need not be identical. Equal entries are not always repeated. Inconclusive results are not listed. Some compounds were tested as several samples or in several runs, with calls that do not always agree. Calls of active or inactive are those of the source. Cut-off read from the data, not from the text of the source, unless noted: active = inhibition above about 80%; inactive = the rest.
# Tests used:
# [1] = EMT-state selective cytotoxicity in co-culture – imaging, PC-3E GFP, TEM4-18 mCherry, primary screen (AID 1345086;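 active = compounds killing one labelled cell type while sparing the other, by normalised counts and ratio limits, not self-fluorescent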;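 note: cells exposed to compound for 72 h before imaging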;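 for red/green cell ratio (normalised): normalised mesenchymal count divided by normalised epithelial count so high means epithelial killing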); conditions: PC-3E GFP / TEM4-18 mCherry co-culture, imaging cell counts, at 1 µM
# [2] = viability loss in pontine glioma line – cell-based, SU-DIPG-XVII, MIPE5.0, CellTiter-Glo, qHTS, dose response (AID 1347060; cut-off not given, nearly all actives have AC50 up to about 26 µM;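 note: cells exposed to compound for 48 hours before viability readout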); conditions: CellTiter-Glo ATP luminescence
# [3] = viability loss in pontine glioma line – cell-based, JHH-DIPG-1, MIPE4.0, CellTiter-Glo, qHTS, dose response (AID 1347062; cut-off not given, nearly all actives have AC50 up to about 27 µM;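 note: cells exposed to compound for two days before readout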); conditions: JHH-DIPG-1 viability, CellTiter-Glo ATP luminescence
# [4] = viability loss in pontine glioma line – cell-based, SU-DIPG-IV, MIPE4.0, CellTiter-Glo, qHTS, dose response (AID 1347063; cut-off not given, nearly all actives have AC50 up to about 30 µM;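 note: compound exposure lasted 48 hours before the viability readout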); conditions: CellTiter-Glo ATP luminescence
# [5] = viability loss in pontine glioma line – cell-based, SU-DIPG-XIII, MIPE5.0, CellTiter-Glo, qHTS, dose response (AID 1347064; cut-off not given, nearly all actives have AC50 up to about 23 µM;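 note: cells exposed to compound for 48 hours before the viability read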); conditions: CellTiter-Glo ATP luminescence
# [6] = viability loss in pontine glioma line – cell-based, SU-DIPG-XXV, MIPE5.0, CellTiter-Glo, qHTS, dose response (AID 1347065; cut-off not given, nearly all actives have AC50 up to about 26 µM;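 note: cells exposed to compound for 48 hours before ATP readout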); conditions: CellTiter-Glo ATP luminescence
# [7] = growth inhibition of DIPG cells – cell-based, MIPE4.0 library, CellTiter-Glo luminescence, qHTS (AID 1347066; cut-off not given, nearly all actives have AC50 up to about 30 µM;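 note: cells exposed to compound for 48 hours before readout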); conditions: SU-DIPG-VI viability, CellTiter-Glo ATP luminescence
# [8] = chitosan synthesis blockers in C. neoformans – flow cytometry, Cibacron Brilliant Red staining (AID 1347148; call rule not given here;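 note: compound exposure lasted three days at 37 degrees C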); conditions: Cryptococcus neoformans chitosan, stronger effect = lower value; at 10 µM unless noted
# [9] = biological target: Mitogen-activated protein kinase 7 (Homo sapiens) (UniProt Q13164); assay: Gal4-ERK5 driven luciferase induction – cell-based, HTS, primary screen (AID 1508626;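 active = luciferase signal above three times the same-plate solvent-only control wells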;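 note: luciferase driven by Gal4-ERK5 fusion binding five Gal4 sites before minimal TATA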); conditions: HeLa Gal4-ERK5 transactivation, 18 h, at 5 µM, stronger effect = higher value
# [10] = growth inhibition, single agent or in combination, cell-based, chromothripsis tumors, cisplatin or BGB combos (AID 1671449); conditions: LFS_MB_P medulloblastoma cells;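 note: cells exposed for 96 hours; 0% = vehicle DMSO and 100% = killing by high DMSO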
# [11] = growth inhibition, single agent and combos, cell-based, chromothripsis tumors, cisplatin or BGB combos (AID 1671450); conditions: HDN33 neuroblastoma cells, stronger effect = higher value;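 note: cells exposed to compound for four days; 0% = vehicle DMSO and 100% = cell killing by high DMSO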
# [12] = growth inhibition, single agents and combos, ICB984, cell-based, cisplatin or BGB combos, synergistic combos for chromothripsis tumors (AID 1671451; call rule not given here;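 note: cells exposed for 96 hours before readout; 0% = vehicle DMSO and 100% = killing by high DMSO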); conditions: ICB984 medulloblastoma cells, drug combinations, stronger effect = higher value
# [13] = growth inhibition, single agents and combos, LFS_MB_1R, cell-based, cisplatin or BGB combos, synergistic combos for chromothripsis tumors (AID 1671452); conditions: LFS_MB_1R medulloblastoma cells, stronger effect = higher value;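 note: cells exposed for 96 hours before readout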
# [14] = growth inhibition, single agents and combos, HTB85, cell-based, BGB or cisplatin IC20 combos, synergistic combos for chromothripsis tumors (AID 1671453); conditions: HTB85 osteosarcoma cells, drug combinations, stronger effect = higher value;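 note: cells exposed for 96 hours before readout; 0% = vehicle DMSO and 100% = high DMSO killing control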
# [15] = growth inhibition, single agents and combos, CRL2098, cell-based, BGB or cisplatin IC20 combos, synergistic combos for chromothripsis tumors (AID 1671454); conditions: CRL2098 osteosarcoma cells, drug combinations, stronger effect = higher value;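 note: cells exposed for 96 h before readout; 0% = vehicle DMSO and 100% = killing by high DMSO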
# [16] = growth inhibition, single agents and combos, HD-MB03, cell-based, BGB or cisplatin IC20 combos, synergistic combos for chromothripsis tumors (AID 1671455; in the data active = inhibition above about 83%;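 note: 0% = vehicle DMSO and 100% = high DMSO as cytotoxic control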); conditions: HD-MB03 medulloblastoma cells, stronger effect = higher value
# [17] = growth inhibition, single agents and combos, UWB1.289, cell-based, BGB or cisplatin combos, synergistic combos for chromothripsis tumors (AID 1671456); conditions: UWB1.289 ovarian carcinoma cells, stronger effect = higher value;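 note: cells exposed to compound for four days; 0% = vehicle DMSO and 100% = killing by high DMSO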
# [18] = growth inhibition, single agents and combos, LFS_MB_2R, cell-based, cisplatin combos, synergistic combos for chromothripsis tumors (AID 1671457); conditions: LFS_MB_2R medulloblastoma cells, stronger effect = higher value;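 note: cells exposed to compound for four days before readout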
# [19] = growth inhibition, MDA-MB-436, cell-based, BGB or cisplatin combos, synergistic combos for chromothripsis tumors (AID 1671458; call rule not given here;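 note: cells exposed for 96 hours; 0% = vehicle DMSO and 100% = killing by high DMSO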); conditions: MDA-MB-436 breast carcinoma growth inhibition, drug combinations, stronger effect = higher value
# [20] = UWB1.289_BRCA1 ovarian cancer growth, cell-based, BGB or cisplatin combinations (AID 1671459); conditions: UWB1.289 BRCA1 ovarian carcinoma, drug combinations, stronger effect = higher value
# [21] = drug combination toxicity in non-malignant astrocytes – cell-based, BGB or cisplatin IC20 combos, cytotoxicity control for chromothriptic childhood tumor combination screen (AID 1671460); conditions: Human astrocytes, viability inhibition, drug combinations, at 0.5 µM, stronger effect = higher value;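 note: cells exposed to compounds for 96 hours before viability readout; 0% = vehicle and 100% = killing control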
# [22] = BT084 cell growth, single and combined drugs, ICGC_MB145, cisplatin and BGB IC40 combos (AID 1671461); conditions: BT084 medulloblastoma cells, drug combinations, stronger effect = higher value;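 note: cells exposed to drugs for 96 hours; 0% = vehicle DMSO and 100% = high DMSO full killing control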
# [23] = RCMB18 cell growth, single agent and combined, cisplatin and BGB IC40 combos (AID 1671462); conditions: RCMB18 medulloblastoma cells, stronger effect = higher value;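 note: cells exposed to compound for four days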
# [24] = CRL1545 cell growth, single agent and combined, cisplatin and BGB IC20 combos (AID 1671464); conditions: CRL1545 osteosarcoma cells, stronger effect = higher value;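 note: cells exposed to compound for 96 hours before readout; 0% = vehicle DMSO and 100% = high DMSO killing control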
# [25] = measured here: combination with BGB IC40, at 0.05 µM
# [26] = measured here: with BGB IC20 combination, at 0.5 µM
# [27] = measured here: with cisplatin IC20 combination, at 0.5 µM
# [28] = measured here: combination with cisplatin, at 0.5 µM
# [29] = measured here: combination with cisplatin, at 5 µM
# Sequence of Mitogen-activated protein kinase 7 (Homo sapiens) (Q13164 whole entry, looked up, the tested form may be a part): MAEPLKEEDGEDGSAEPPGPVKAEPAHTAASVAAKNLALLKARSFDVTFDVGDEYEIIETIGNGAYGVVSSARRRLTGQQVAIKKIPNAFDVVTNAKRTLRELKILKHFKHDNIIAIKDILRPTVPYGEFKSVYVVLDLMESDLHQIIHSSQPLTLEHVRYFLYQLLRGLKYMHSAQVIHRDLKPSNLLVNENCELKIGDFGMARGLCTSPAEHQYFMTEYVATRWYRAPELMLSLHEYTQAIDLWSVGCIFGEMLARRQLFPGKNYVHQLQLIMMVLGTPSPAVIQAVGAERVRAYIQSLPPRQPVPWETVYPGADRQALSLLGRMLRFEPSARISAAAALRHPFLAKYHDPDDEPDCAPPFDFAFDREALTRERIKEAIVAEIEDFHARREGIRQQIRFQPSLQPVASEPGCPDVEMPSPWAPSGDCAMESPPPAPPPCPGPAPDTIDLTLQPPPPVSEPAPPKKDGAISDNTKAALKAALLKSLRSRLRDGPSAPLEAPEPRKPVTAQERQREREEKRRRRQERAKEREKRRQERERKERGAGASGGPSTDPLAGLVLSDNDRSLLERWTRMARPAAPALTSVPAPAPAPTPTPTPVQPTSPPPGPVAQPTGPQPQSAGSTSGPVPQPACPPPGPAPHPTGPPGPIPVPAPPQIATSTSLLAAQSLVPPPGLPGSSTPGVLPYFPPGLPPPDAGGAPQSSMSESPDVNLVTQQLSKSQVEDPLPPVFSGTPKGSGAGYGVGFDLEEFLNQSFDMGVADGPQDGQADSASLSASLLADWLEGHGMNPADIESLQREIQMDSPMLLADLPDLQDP
smiles,measurement,setting,value
CC[C@@]1(O)C(=O)OCc2c1cc1n(c2=O)Cc2cc3cc(O)ccc3nc2-1,red/green cell ratio (normalised),"[1]; actives lie on both sides, counts scaled to control wells, 1 = unselective",0.94 (inactive)
same,normalised cell number,[1]; measured here: epithelial PC-3E GFP cell survival,0.31
same,normalised cell number,[1]; measured here: mesenchymal TEM4-18 mCherry cell survival,0.29
same,AC50,[2],16.6 nM (active)
same,AC50,[3],1870 nM (active)
same,AC50,[4],83.3 nM (active)
same,AC50,[5],66.1 nM (active)
same,AC50,[6],148 nM (active)
same,outcome,[7],inactive
same,fold fluorescence,[8],7.95 [at 137.2 µM] (inactive)
same,luciferase signal,[9],44 AU (inactive)
same,inhibition,"[10]; at 0.5 µM, stronger effect = higher value",25.9% (inactive) and 5.42% (inactive)
same,inhibition,"[10]; measured here: combination with BGB IC20, at 0.005 µM",4.22% and -3.99%
same,inhibition,"[10]; measured here: combination with BGB IC40, at 0.005 µM",-42.5% and -15.9%
same,inhibition,[10]; [25],-16% and -4.31%
same,inhibition,"[10]; measured here: combination with cisplatin, at 0.5 µM, stronger effect = higher value",62.8% and 48.1%
same,inhibition,"[10]; measured here: combination with cisplatin, at 5 µM, stronger effect = higher value",89.7% and 78.7%
same,inhibition,"[11]; BGB combo, at 5 µM",98.1% and 98.5%
same,inhibition,[11]; at 0.5 µM,78.7% (inactive) and 83.5% (active)
same,inhibition,"[11]; cisplatin combo, at 5 µM",96.5% and 98%
same,inhibition,[11]; [26],82.7% and 84.4%
same,inhibition,[11]; [27],71% and 81.1%
same,inhibition,"[11]; single agent, at 5 µM",96.6% and 97.8%
same,inhibition,"[12]; BGB IC20 combo, at 0.005 µM",23.2% and 34.7%
same,inhibition,"[12]; BGB IC40 combo, at 0.005 µM",40.1% and 53.7%
same,inhibition,"[12]; BGB IC40 combo, at 0.05 µM",93.9%
same,inhibition,[12]; at 0.5 µM,-30.2% (inactive) and -10.4% (inactive)
same,inhibition,"[12]; cisplatin combo, at 0.05 µM",93.6% and 93.9%
same,inhibition,"[12]; cisplatin combo, at 0.5 µM",-46.6% and -4.75%
same,inhibition,"[12]; cisplatin combo, at 5 µM",-24.4% and 16.7%
same,inhibition,"[12]; measured here: 5 uM single agent, at 5 µM",-21.1% and 2.06%
same,inhibition,[13]; at 0.5 µM,67.2% (inactive) and 79% (inactive)
same,inhibition,[13]; [25],-33.9% and 7.21%
same,inhibition,[13]; [28],83.2% and 73.4%
same,inhibition,[13]; [29],84.4% and 82.5%
same,inhibition,[14]; at 0.5 µM,99% (active) and 98.8% (active)
same,inhibition,"[14]; measured here: with BGB IC20, at 0.5 µM",97.9% and 98.3%
same,inhibition,"[14]; measured here: with BGB IC20, at 5 µM",98.2% and 98.3%
same,inhibition,"[14]; measured here: with cisplatin IC20, at 0.5 µM",99.3% and 98.9%
same,inhibition,"[14]; measured here: with cisplatin IC20, at 5 µM",99.6% and 99.7%
same,inhibition,"[14]; single agent, at 5 µM",99.5% and 99.7%
same,inhibition,[15]; at 0.5 µM,58.1% (inactive) and 64.8% (inactive)
same,inhibition,"[15]; measured here: combination with BGB at IC20, at 0.5 µM",81.9% and 74.5%
same,inhibition,"[15]; measured here: combination with cisplatin at IC20, at 0.5 µM",44.1% and 55.5%
same,inhibition,[16]; at 0.5 µM,99.4% (active) and 99.3% (active)
same,inhibition,"[16]; measured here: combo with BGB at IC20, at 0.5 µM",99.4%
same,inhibition,"[16]; measured here: combo with cisplatin at IC20, at 0.5 µM",99.4% and 99.2%
same,inhibition,[17]; at 0.5 µM,90.1% (active) and 89.5% (active)
same,inhibition,"[17]; measured here: inhibition with BGB combination, at 0.05 µM",17.9% and 40%
same,inhibition,"[17]; measured here: inhibition with cisplatin combination, at 0.05 µM",28.7% and 40.8%
same,inhibition,[18]; at 0.5 µM,21.3% (inactive) and 29.5% (inactive)
same,inhibition,[18]; [28],63.4% and 65.4%
same,inhibition,[18]; [29],76.4% and 77.8%
same,inhibition,[19]; at 0.5 µM,69.5% (inactive) and 70% (inactive)
same,inhibition,"[19]; measured here: BGB combination, at 0.5 µM",63.8% and 64.7%
same,inhibition,"[19]; measured here: BGB combination, at 5 µM",63.6% and 74.3%
same,inhibition,"[19]; measured here: cisplatin combination, at 0.5 µM",71.5% and 68.7%
same,inhibition,"[19]; measured here: cisplatin combination, at 5 µM",80.4% and 83.5%
same,inhibition,"[20]; BGB combination, concentration series, at 5 µM",96.9% and 98%
same,inhibition,[20]; at 0.5 µM,97.1% (active) and 97.8% (active)
same,inhibition,"[20]; cisplatin combination, concentration series, at 5 µM",99.8% and 104%
same,inhibition,[21],84.1% (active) and 83.3% (active)
same,inhibition,[21]; measured here: combo with BGB IC20,91.6% and 86.1%
same,inhibition,[21]; measured here: combo with cisplatin IC20,76% and 80.4%
same,inhibition,[22]; at 0.5 µM,13.5% (inactive) and 7.41% (inactive)
same,inhibition,"[22]; cisplatin combination, at 0.5 µM",46.9% and 55.3%
same,inhibition,"[22]; cisplatin combination, at 5 µM",28% and 7.98%
same,inhibition,"[22]; measured here: BGB IC40 combination 0.05 uM, at 0.05 µM",-21.8% and -8.97%
same,inhibition,"[22]; single agent, at 5 µM",42.3% and 44.7%
same,inhibition,[23]; at 0.5 µM,36.1% (inactive) and 38.1% (inactive)
same,inhibition,"[23]; cisplatin combo, at 5 µM",72.4% and 72.1%
same,inhibition,"[23]; measured here: BGB IC40 combination, at 0.05 µM",-15.2% and -13.6%
same,inhibition,[23]; [28],47.7% and 55.8%
same,inhibition,"[23]; single agent, at 5 µM",59.8% and 73%
same,inhibition,[24]; at 0.5 µM,81.7% (active) and 82.4% (active)
same,inhibition,[24]; [26],95.3% and 93.8%
same,inhibition,[24]; [27],74.8% and 76.7%
same,inhibition,"[24]; single agent, at 0.05 µM",4.98% and 48.5%
same,inhibition,"[24]; single agent, at 5 µM",99.8% and 99.9%
